According to PubChem BioAssay AID1508600 (Functional Genomics Laboratory (NCATS/FGL), 2020):
In all, about 53,000 sequences went through this assay and about 3,700 (7%) were called active.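 Rule for the calls: active = gene knockdowns whose robust z-score for IL-1 alpha signal is at least 2 or at most -2, so actives lie on both sides; inactive = the rest.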 The full list was thinned out, with actives kept by preference.

experiment: Components of the Cytosolic LPS Sensing Pathway: Gene Identification via Genome-wide siRNA Screen; settings: RAW264.7 macrophages, IL-1a HTRF, actives lie on both sides, screened at 100 nM (by protocol), cells primed 5 h with Pam3CSK4 first;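 note: robust z of the log signal after scaling to non-targeting control siRNA wells of the plate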
Summary of the method: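 IL-1a HTRF of supernatants after 24 hour LipidA transfection of Pam3CSK4-primed (5 hours) RAW264.7 cells, 48h post-siRNA transfection (100 nM). Scores: percent of plate negative-control median, then log-based robust z-score.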

| Sequence | z-score |
| --- | --- |
| GGAUGAACCACCAUAUGUGTT against Olfr1188 | 4.69 (active) |
| GGGUAACAGUGGUGAACCUTT against Col1a1 | 2.08 (active) |
| GGAGGAGGAGCUGAAGAAATT against Atp12a | -0.679 (inactive) |
| GGAAGACCUUCUUAAACACTT against Prokr2 | 1.26 (inactive) |
| GCUUUACCUGCUCAGAAGCTT against Olfr520 | -2.26 (active) |
| GGACAACAUAUUCUGAUAATT against Stmnd1 | 1.68 (inactive) |
| CCAUCCCGUUCACUAGAGATT against Mypn | -1.73 (inactive) |
| GCCUGAAUUCCACUACUCGTT against Def8 | 0.551 (inactive) |
| GGUAAGCUAGGUUGCCCACTT against Gabarapl1 | 1.91 (inactive) |
| GGUGAGACAGAUAAAGUUCTT against Olfr1124 | 1.15 (inactive) |
| UGGUUGUGAUCAACAGAAUTT against Cyp2d12 | -0.933 (inactive) |
| GGUAAUGGCUCACUUAAUATT against Malt1 | -0.427 (inactive) |
| GGGAGAUGUUUGUUUUCAATT against Mmp16 | 3.52 (active) |
| CGAGAGCUAAAAAGAGUAATT against Chd1 | 0.42 (inactive) |
| CCCUUCUUCGGGUUUUAACTT against Kcna3 | 3.08 (active) |
| GGCAACCAUAGACGAUGAATT against Rerg | -2.38 (active) |
| GGAAAAAGCCAAGCUCAUCTT against Syt3 | -1.5 (inactive) |
| CGCAUCAUAUUCUGAUUCCTT against Rmnd5b | 0.138 (inactive) |
| GGGAGGAAAUUAAAUUUCATT against Hif1an | -0.223 (inactive) |
| CCGCUCACGUGAAAAAGUUTT against Tars2 | 0.327 (inactive) |
| GGCUCCAGUAAUUGAUAAATT against Sycp3 | -0.0955 (inactive) |
| GGAGAAGAGAUCCCUGAACTT against Neurod2 | -0.491 (inactive) |

| Sequence | z-score |
| --- | --- |
| GGCCAUGCUGAAAGUAUUUTT against Olfr561 | -1.46 (inactive) |
| GCUGUUUCCCAGAGAAGAATT against Defb2 | -0.814 (inactive) |
| CCUCCACUUCGUGAGCGAATT against Xxylt1 | -1.25 (inactive) |
| GGAUCCAAGGGCAAAAGAUTT against St6galnac1 | -1.36 (inactive) |
| GGGACUAUUCCUCCAGAGUTT against Cast | -0.439 (inactive) |
| CGAAAUGACAGUGUUAUUCTT against Mpl | 0.185 (inactive) |
| GGAAGAAGACUCAGAAAGUTT against Prkag2 | 1.43 (inactive) |
| GCCAUGUGUAUGGUAGUCUTT against Olfr1247 | -1.22 (inactive) |
| GCACAUCGAAAAUGCCCUGTT against Cpt1c | -0.154 (inactive) |
| GGUGCUGGUGGAUGAACUATT against Nags | -1.5 (inactive) |
| GCUCUGUCUUCAGGUCAUUTT against Olfr1040 | -0.0484 (inactive) |
| GGAAGAUGUUAAGAGUUACTT against Slc1a3 | -0.865 (inactive) |
| GCGCGUCAUCUUCUGACUUTT against Mmgt2 | 1.45 (inactive) |
| GCAUGGUAUUAGAUGAUGATT against Nexn | -1.69 (inactive) |
| GCCACAUUCUUCUCAACCUTT against Tas2r106 | -2.14 (active) |
| GCCAUGUCAAUCAAUCACUTT against Nucks1 | -2.57 (active) |
| GGUUGCUCAGAUUCAGAAUTT against Isy1 | -1.53 (inactive) |
| GGCCAUACACCUGUGACAUTT against Osr2 | 1.37 (inactive) |
| GCACUUUCCUAAUGGUCCUTT against Ifnab | 0.104 (inactive) |
| GGACUUCAGUUACAACCGGTT against Nr1h3 | -0.174 (inactive) |
| GGUGAGUGAUCUUCAGAACTT against Snx13 | 0.311 (inactive) |
| GCUCCUAGUGUUUUUGUGGTT against Rplp0 | -2.91 (active) |

| Sequence | z-score |
| --- | --- |
| GCAAGGAGGUCCAACUAAGTT against Fzd8 | 0.239 (inactive) |
| GGAAAAGUUAGCGUGUAAUTT against Prkcz | -1.66 (inactive) |
| GCCUCCAGUAUCAUAAUUGTT against Antxr2 | 1.26 (inactive) |
| GGCAAAAUCUAUUGUCUUCTT against Ran | -2.2 (active) |
| GCUUUUGCUACAAGUGUAUTT against Cop1 | -0.593 (inactive) |
| CCCAAACUGAAUUAAGCAGTT against Spata7 | -0.515 (inactive) |
| CGUCACUGAUGUGGCUUUUTT against Plpp6 | 0.755 (inactive) |
| GAGAACGCGUUUUUGGGACTT against Defa5 | 1.66 (inactive) |
| GGAGAACAGUCUUGAGAAATT against Crisp3 | -0.712 (inactive) |
| GGAUGCACUCAAGAAUUACTT against Ccdc65 | 2.11 (active) |
| GGAGUCCUCUAAUGUAAAUTT against Elovl4 | 0.0471 (inactive) |
| GGAAUUGUUAAUUGUGGGATT against Stau2 | -2.25 (active) |
| GGACCAUCCCUGUUUUAUATT against Ifrd2 | -0.0712 (inactive) |
| GCUUAGCUGUUAUGUUUUUTT against Atp6ap1 | 1.81 (inactive) |
| GGUUCCAUGAGAAAAGGUUTT against F2r | -1.45 (inactive) |
| GGUGUUGAGAAGAAAAAUATT against Spz1 | 1.68 (inactive) |
| CGUGGUGAACGAGAUUGAUTT against Kcnab1 | 1.21 (inactive) |
| GCUUGCCUGACCUGAAACATT against Apool | -2.38 (active) |
| GGAAGAUUUGGAAAAUGGATT against Dph3 | -2.19 (active) |
| GGUGAUUGUCAAGAUUAUGTT against Olfr651 | -2.1 (active) |
| GCCAACGAGAGUAAACACGTT against 5930403N24Rik | -0.0706 (inactive) |
| GGCUAAUUCUCAAAGAGAUTT against Dnttip2 | -1.87 (inactive) |

| Sequence | z-score |
| --- | --- |
| GGAGCUGUCAUUUAAGAAATT against Sorbs2 | 2.42 (active) |
| GGACGAGGACCAGCUAGAATT against Txn2 | -2.07 (active) |
| GGAAAAUGGUUGGUACUUUTT against Vwc2 | 0.219 (inactive) |
| CCUACGUCCAGUAGUGCAGTT against Ahdc1 | 1.43 (inactive) |
| CGACCACAUUAUUGGGUUUTT against Senp8 | 2.62 (active) |
| GGAAAAUGCCUCAAGACUUTT against Wdr5b | -0.0565 (inactive) |
| GGUCAUCUCCAAACCCUCCTT against Rbpj | 1.51 (inactive) |
| GGCGAUCCUUACUCCAAUGTT against Zfp90 | 0.143 (inactive) |
| GGCAGUCUCAGGUUAUCUCTT against Zfp445 | 0.406 (inactive) |
| GCACUAGCAGACUAGGUGATT against Zbtb26 | -2.07 (active) |
| GGAUUUCUCGGAAGUCGAGTT against Cd3e | 0.517 (inactive) |
| GGUCAUUCACGUCUGCGUUTT against Kcnj8 | -0.292 (inactive) |
| GGUGUUAGCGAAAUGCUCATT against Prl7b1 | -0.875 (inactive) |
| GGGAAAACCGAAUAAAGAUTT against Ren2 | -1.51 (inactive) |
| CGAACAAGCCAUGUUUACATT against Gvin1 | 0.811 (inactive) |
| GGUGGCCGUGAAGAAGAUCTT against Mapk4 | -0.902 (inactive) |
| CGAGAACAGAGGUUUUUAATT against Mxi1 | 0.0641 (inactive) |
| GGAAGAUGACAGUGCUGUATT against Utp25 | -0.868 (inactive) |
| GGAACAUCAAGGGAAUUAUTT against Zfp638 | 2.36 (active) |
| GGCGAUACUUGGAAAAAUCTT against Nln | -0.508 (inactive) |
| CGAUUAGUCUCUCAUUAUUTT against Ipo11 | -1.12 (inactive) |
| CGACAUAGCUUCUGUACUGTT against Spaca9 | -1.42 (inactive) |

| Sequence | z-score |
| --- | --- |
| GGAAUCACAAGGUAUUUUCTT against Spo11 | -0.237 (inactive) |
| GGUUUUAUCUCUUGUGCCCTT against Myl10 | -0.565 (inactive) |
| GGAUGAAGAACUCAGAGUGTT against Slc66a2 | -1.24 (inactive) |
| GGACUUAUGAGCAAAUAAATT against Rprd1a | 0.494 (inactive) |
| GCAAAAGCGGGUCAAAAAATT against Lrrc72 | 2.27 (active) |
| GGCAACAGACAAACAGCCGTT against Ugcg | -1.54 (inactive) |
| GGUUUGCUGAGAAAUUAACTT against Btg3 | 0.958 (inactive) |
| GGAGCUGAAUCAUUAUCUGTT against Rabep1 | -0.0512 (inactive) |
| GCCGACCACAGUACAAGACTT against Bivm | 1.08 (inactive) |
| GGUAUGAUCAAUGACUUACTT against Serpine1 | -0.165 (inactive) |
| GGAACACCUACAGUAUAAATT against Cdc123 | -0.39 (inactive) |
| GGAUUCCACAAUUUUUGUATT against Ncoa6 | -0.399 (inactive) |
| GCAGAUAAGAGUUCAAAUCTT against Oxa1l | -0.499 (inactive) |
| GCAUCCUUCACUCAAAUAUTT against Aspa | 3.17 (active) |
| GCAGAUUGUGCAGCUAGCATT against Pax4 | 0.452 (inactive) |
| CGCGGAAACUCUCCACUUATT against Psme4 | -1.18 (inactive) |
| CGUUAGUCUGUGAAUGCACTT against Emc10 | -0.442 (inactive) |
| GAACUCUUCCAGUGGAAGUTT against Dctpp1 | -1.5 (inactive) |
| GCAUUUCCCAGCCUGAUACTT against Aif1l | -0.584 (inactive) |
| GGAUUGCUUUUGAGCAACATT against Ccdc125 | -2.05 (active) |
